# Test results taken from the OligoGym collection.
# Biological target: KIAA0564
# Assay: pooled miR-30 sensor sort-seq; sequence = guide strand
# Conditions: shRNA
# Note: reference of the scale not given here.
row,Sequence,sensor-assay potency score (higher = more potent)
1,TAGAACATCCAGCACAGTCAGG,-1.28
2,TAACAACTTAAGTTGGTCCTTG,0.426
3,TTGTGGAGGAGTAACATCTTTT,-1.09
4,TTTTTTTCTAATGCTGACCTAG,-0.423
5,TCTTTGTAGAACACCAGCCAGT,-0.952
6,TAAACATATATCTTTAACCATG,-1.59
7,TTTTTCTTTGTAGAACACCAGC,-1.28

# Biological target: KIAA0664
# Assay: as above
# Conditions: shRNA
row,Sequence,sensor-assay potency score (higher = more potent)
1,TTGGAGACCAGCTCGTCGGCGG,-0.677
2,TTGAGCACGTCCTCCTCGGTGA,-0.45
3,TTGAAGGTCGGGCTGATCTGGT,-0.0579
4,TTTTCTTCTGCAGCACAGCGAA,-0.902
5,TACGTCTTGAAGATGTGCTTGG,0.188
6,TGCATCTTGGTCTCCTCGCTGG,-0.849
7,TTTCTTCTGCAGCACAGCGAAG,-1.66
8,TTGCACTCGACCGAGGAGCAGA,-0.997
9,AAGTTCTTCTTGAAGGTCGGGC,-0.0493
10,TTGCTCTCGTAGACTCGGGCGA,-0.673
11,TTGACGTGCTTGACCACGGGGA,-0.0674
12,TTCTTCTTGAAGGTCGGGCTGA,-0.121

# Biological target: KIAA0930
# Assay: as above
# Conditions: shRNA
row,Sequence,sensor-assay potency score (higher = more potent)
1,TTCTTCATCTCAGCGATCCGGT,-0.0677
2,AAAAGCATGTCGTCCTGCCGGG,-0.426
3,TAAGTGTGCATAGAGAAGGAAG,-1.42
4,TCACCTGTAGACACTCGGCTGA,-0.216
5,TTCTCCATGAAGTAGGTGGAGA,-1.12
6,TTGCTGTACTTGTAGAAGCCAA,-0.811
7,TTCTTGAGCGCCTCGTAGCGGA,-0.914
8,AAGTAGGTGGAGAACATCCAAG,-1.37
9,ATAGAAAAGCATGTCGTCCTGC,0.0437
10,TTCAGCTTCAGCCAGGACCCGA,-1.04
11,TTTGTCACTAGCCACCAGCTCC,-0.835
12,TTATGGATGTGAATGTCCCCGC,-0.555

# Biological target: KIAA1217
# Assay: as above
# Conditions: shRNA
row,Sequence,sensor-assay potency score (higher = more potent)
1,TAGTGATCCAGATTTTGCCTTT,-0.121
2,TGAACTTCCATTCTGTGCCTTG,0.302
3,TACACTTTGAGGAGTGATCTGT,0.221
4,TTTCTCGATAGACACTGCCCTG,-1.06
5,TTTCCCATTATAGTGATCCAGA,-1.06
6,TTTGCTTGAACTTCCATTCTGT,0.925
7,TTCTTCAATGAACAAGCTCTGC,-0.544
8,TATTTTGTAGCTCTGGTCTGTG,0.157
9,TTTTTGTCTCTCTTGCTCCACT,-0.52
